Measurements reported in PubChem BioAssay (NCI).
The panel holds about 83,000 compounds, 20% with a hit somewhere; the sample as a whole holds those more often.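 Single-concentration screen, 48 h exposure, 96-well plates. Endpoint: percent growth. Below 10 = active.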

How the values were obtained:
Test in all cases: NCI-60 one-dose screen, 48 h (100 = growth as untreated, 0 = no growth, -100 = all killed)
Settings in all cases: 10 µM unless noted
[1] = test system: NCI-H23 lung
[2] = test system: NCI-H226 lung
[3] = test system: NCI-H322M lung
[4] = test system: HOP-62 NSCLC
[5] = test system: NCI-H460 lung
[6] = test system: HOP-92 NSCLC
[7] = test system: A549/ATCC NSCLC
[8] = test system: 786-0 renal
[9] = test system: COLO 205 colon
[10] = test system: DU-145 prostate
[11] = test system: K-562 leukemia
[12] = test system: MALME-3M melanoma
[13] = test system: MDA-MB-231 breast
[14] = test system: RXF 393 renal
[15] = test system: SF-268 CNS
[16] = test system: SF-295 CNS
[17] = test system: SF-539 CNS
[18] = test system: UACC-257 melanoma
[19] = test system: M14 melanoma

Measured: growth

COc1cccc(OC)c1C(=O)N[C@@H]1C(=O)N2[C@@H]1SC(C)(C)[C@@H]2C(=O)O
inactive: [1] 103% | [2] 107% | [3] 95.6% | [4] 103% | [5] 112% | [6] 44.9% | [7] 105% | [8] 95.6% | [9] 107% | [10] 115% | [11] 110% | [12] 93.9% | [13] 102% | [14] 125% | [15] 109% | [16] 105% | [17] 108% | [18] 103% | [19] 97.9%

O=C1c2cccc3cccc(c23)C(=O)N1N1C(=O)c2cccc3c(NC4CCCCC4)ccc(c23)C1=O
inactive: [1] 90.4% | [2] 94% | [3] 96.4% | [4] 92.6% | [5] 98.8% | [6] 79.9% | [7] 94.4% | [8] 105% | [9] 103% | [10] 106% | [11] 87.1% | [12] 90.8% | [13] 75.6% | [14] 92.9% | [15] 93.6% | [16] 95.3% | [17] 94.2% | [18] 100% | [19] 96.2%

NS(=O)(=O)c1ccc(-n2nc(C(=O)N/N=C\c3ccc(F)cc3)cc2-c2ccc(Br)cc2)cc1
inactive: [1] 83.9% | [2] 81.9% | [3] 94.3% | [4] 65.3% | [5] 84.1% | [6] 67.8% | [7] 74.3% | [8] 106% | [9] 83.1% | [10] 93.4% | [11] 18% | [12] 68.3% | [13] 85.3% | [14] 77.8% | [15] 82.2% | [16] 74.6% | [17] 89.7% | [18] 86.1% | [19] 79.7%
